We go through 18 compounds from PubChem BioAssay (NCATS).

Inconclusive results are not listed. Values without a mark were called inactive. Calls of active or inactive are those of the source. Calls come from the whole dose curve; as a rule, active = well fitted inhibition curve with a large enough effect; inconclusive = small, poorly fitted or top-dose-only effect; inactive = flat fitted curve, though single readings scatter.
Potency is the fitted concentration of half-maximal effect.

The test relates to AS120. The test can be described thus: qHTS profiling for inhibitors of Plasmodium falciparum proliferation (AID 504749).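 For activity, negative = inhibition: 0% = DMSO vehicle and full inhibition = artemisinin control.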 Note: nearly all actives have a fitted effect of over 60% in size. To be noted: P. falciparum in erythrocytes, SYBR Green DNA, 72 h; series mostly up to 28.7 µM; activity, negative = inhibition: at the top concentration. Put shortly:
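Fluorescence of SYBR Green-bound parasite DNA, read at 485/535 nm, served as the growth measure. Infected erythrocytes were cultured with compound 72 h; artemisinin (0.29 uM) and DMSO wells defined the normalization range.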
Background: qHTS replaces the single test concentration by a dilution series.
As to `CCCCCCCCCCCCCCCC[N+](C)(C)C`, the Potency was 11.2 µM (active).
`C[C@]12CCC(=O)C(O)=C1CC[C@@H]1[C@H]3CCC(=O)[C@@]3(C)CC[C@@H]12`: the “activity, negative = inhibition” value was -21.5%.
Turning to `CC(C)NC(C)Cc1ccc(I)cc1` (stereo not drawn), the “activity, negative = inhibition” value is -8.23%.
Regarding `CCCCc1ccc(C(=O)O)nc1`, the “activity, negative = inhibition” value was 2.42%.
Still for that read-out and setting: with `NC(=O)CN1CC(O)CC1=O` (stereo not drawn) the figure was 5.72%; with `CCCN1CCC[C@H](c2cccc(O)c2)C1`, -12.8%.
As to `O=C(O)C(Cl)Cl`, the “activity, negative = inhibition” value was 4.39%.
For `CC(=O)[O][Hg][c]1ccccc1`, the Potency was 3.98 µM (active).
With `C=CCN1CC[C@]23CCCCC2[C@H]1Cc1ccc(O)cc13` (stereo partly drawn), the “activity, negative = inhibition” value was 12.4%.
On to `c1ccc(C2(c3ccccc3)CC2C2=NCCN2)cc1` (stereo not drawn), for which the “activity, negative = inhibition” value was -3.01%.
On to `Cc1ccc(Cl)c(O)c1`, for which the “activity, negative = inhibition” value was 6.47%.
Turning to `CN1C2CCC1CC(OC(=O)c1cc(Cl)cc(Cl)c1)C2` (stereo not drawn), the “activity, negative = inhibition” value was -15.1%.
In the case of `O=[N+]([O-])c1ccc([As](=O)(O)O)cc1`, the Potency was 7.94 µM (active).
Turning to `C1CCC(NC2CCCCC2)CC1`, the “activity, negative = inhibition” value was 3.68%.
On to `Cc1cc(O)ccc1Cl`, for which the “activity, negative = inhibition” value is 8.35%.
As for `CCCCCCCCCC(CC)c1ccc(S(=O)(=O)O)cc1` (stereo not drawn), the “activity, negative = inhibition” value was 1.7%.
Turning to `CC[N+]1(CCOC(=O)C(O)(c2ccccc2)c2ccccc2)CCCCC1`, the “activity, negative = inhibition” value was 1.76%.
The same measure, in the same setting: for `O=C(O)COc1ccccc1` the value was -4.4%.
